# Source: PubChem BioAssay (NCATS)
# A number with no mark means an inactive call. Records with an inconclusive call do not appear. Where a call stands in place of a potency, no number is given. The source made the active and inactive calls. Unless noted, the call rests on the fitted dose curve; in most records, active means well fitted curve in the direction sought with a large enough effect; inconclusive means small, poorly fitted or top-dose-only effect, or another doubt; inactive means no such curve, though single readings can be large; an effect the other way counts as inactive or inconclusive.
# Assays:
# [1] = Cell Viability - BJ (AID 421; calls by dose curve;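 further: potency means the concentration at half of the fitted maximal effect; cells exposed to compound for 40 hours at 37 °C before readout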); settings: BJ fibroblast viability, qHTS
# In short: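 Quantitative HTS: ATP depletion in BJ cells after 40 hr compound exposure in complete culture medium, detected with CellTiter-Glo; AC50 from standard Hill fits.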
# [2] = Cell Viability - HepG2 (AID 433; calls by dose curve;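 further: potency means the concentration at half of the fitted maximal effect; potency for ATP loss meaning cytotoxicity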); settings: qHTS
# In short: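 HepG2 hepatocellular carcinoma cells (1500/well) were treated with compounds for 40 h at 37 °C in complete medium; intracellular ATP was read by CellTiter-Glo luminescence. Data were normalized to DMSO and 100 uM tamoxifen, and AC50 came from Hill fits.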
# [3] = Cell Viability - MRC5 (AID 434; calls by dose curve;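 further: potency means the concentration at half of the fitted maximal effect; potency reflects cytotoxicity seen as loss of intracellular ATP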); settings: MRC5 lung fibroblast viability, qHTS
# In short: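 MRC5 normal human lung fibroblasts (1500/well) were treated with compounds for 40 hr at 37 °C in complete medium, and viable cells were measured as intracellular ATP by CellTiter-Glo luminescence. AC50 came from Hill fits, normalized to DMSO and 100 uM tamoxifen.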
# [4] = Cell Viability - NIH 3T3 (AID 541); settings: NIH 3T3 cell viability, qHTS; at 92.2 µM (top of the series); further: nearly all actives have a fitted effect of over 25% in size
# In short: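 Mouse NIH 3T3 fibroblasts, 1000 cells/well, rested 5 hr at 37 °C, then exposed to compound for 40 hr at 37 °C in complete medium. Viability read as intracellular ATP by CellTiter-Glo luminescence; AC50 from Hill-equation fits of concentration-response data.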
# [5] = Cell Viability - HUV-EC-C (AID 542); settings: HUV-EC-C endothelial cell viability, qHTS; series mostly up to 92.2 µM; further: nearly all actives have a fitted effect of over 35% in size; further: potency means the concentration at half of the fitted maximal effect
# In short: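 HUV-EC-C human vascular endothelial cells, 1000/well, exposed to compound for 40 hr at 37 °C in complete medium. Intracellular ATP was read by CellTiter-Glo luminescence. AC50 came from Hill-equation fits of concentration-response data.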
# [6] = Cell Viability - SH-SY5Y (AID 544); settings: SH-SY5Y neuroblastoma cell viability; series mostly up to 92.2 µM; further: nearly all actives have a fitted effect of over 55% in size
# In short: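 SH-SY5Y human neuroblastoma cells (1500/well) incubated 5 h, then compound-treated 40 h at 37 °C in complete medium. Viability read as intracellular ATP by CellTiter-Glo luminescence after 20 min; AC50 from Hill-equation fits of qHTS concentration-response.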
# [7] = Cellular Toxicity (caspase-3) HepG2 (AID 654); settings: HepG2 caspase-3 activation, luminescence, 0% = DMSO only, 100% = tamoxifen; series mostly up to 92.2 µM;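 further: cells exposed to compound for 16 hours before reading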
# In short: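 HepG2 cells (1500/well) were treated 16 h at 37 °C in complete medium, then caspase 3/7 activity was read by Caspase-Glo luminescence. Data were normalized to DMSO and 100 uM tamoxifen; AC50 came from Hill-equation fits of qHTS concentration-response.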
# [8] = molecular target: Cytochrome P450 1A2 (Homo sapiens) (UniProt P05177); experiment: p450-cyp1a2 (AID 410; calls by dose curve; further: potency means the concentration at half of the fitted maximal effect); settings: recombinant CYP1A2, luciferin-ME demethylation, luminescence; series mostly up to 57 µM
# Sequence of Cytochrome P450 1A2 (Homo sapiens) (P05177 whole entry, looked up): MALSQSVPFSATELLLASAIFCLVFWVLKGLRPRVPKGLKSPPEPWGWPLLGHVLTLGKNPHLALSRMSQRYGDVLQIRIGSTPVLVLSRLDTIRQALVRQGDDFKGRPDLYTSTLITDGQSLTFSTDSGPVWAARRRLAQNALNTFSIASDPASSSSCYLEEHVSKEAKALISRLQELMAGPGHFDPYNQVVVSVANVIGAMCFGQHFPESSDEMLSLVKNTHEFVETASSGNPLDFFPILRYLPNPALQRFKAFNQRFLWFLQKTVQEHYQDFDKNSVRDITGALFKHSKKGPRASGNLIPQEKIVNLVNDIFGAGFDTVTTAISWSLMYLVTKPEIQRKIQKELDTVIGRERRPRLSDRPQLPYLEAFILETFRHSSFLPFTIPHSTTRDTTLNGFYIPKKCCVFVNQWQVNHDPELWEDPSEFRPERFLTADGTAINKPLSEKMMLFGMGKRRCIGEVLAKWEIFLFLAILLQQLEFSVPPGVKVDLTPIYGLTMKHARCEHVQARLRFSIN
# In short: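 20nM CYP1A2 with 100uM Luciferin-ME (at Km) in 100mM KPO4; compound preincubated 10 min, NADPH regeneration added, 60 min at room temperature. Luciferin quantified by luminescence after detection reagent; normalized to 57 uM furafylline.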
# [9] = NFAT Signaling Pathway (AID 444; active means well fitted curve in either direction with a large enough effect, not every such curve was filed as active;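 further: carbachol stimulus at about its EC50 of 1 µM final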); settings: Jurkat NFAT-bla M1, carbachol, beta-lactamase ratio, 5 h; at 17.2 µM (top of the series)
# In short: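 Jurkat cells carrying an NFAT-driven β-lactamase reporter and co-transfected muscarinic M1 receptor were treated with compound plus carbachol (1 uM final, an EC50 level) for 5 h at 37 °C. CCF4 loading followed for 1 h at RT; 460/530 nm ratio gave %activity.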
# [10] = molecular target: 3',5'-cyclic-AMP phosphodiesterase 4B (Homo sapiens) (UniProt Q07343); experiment: qHTS Assay for Inhibitors of PDE-IV (AID 607; active means well fitted activation curve with a large enough effect in the main read-out, with a control signal flat, not every such curve was filed as active); settings: HEK293 ACTOne CNG channel cells, membrane potential fluorescence; series mostly up to 22.9 µM
# Sequence of 3',5'-cyclic-AMP phosphodiesterase 4B (Homo sapiens) (Q07343 whole entry, looked up): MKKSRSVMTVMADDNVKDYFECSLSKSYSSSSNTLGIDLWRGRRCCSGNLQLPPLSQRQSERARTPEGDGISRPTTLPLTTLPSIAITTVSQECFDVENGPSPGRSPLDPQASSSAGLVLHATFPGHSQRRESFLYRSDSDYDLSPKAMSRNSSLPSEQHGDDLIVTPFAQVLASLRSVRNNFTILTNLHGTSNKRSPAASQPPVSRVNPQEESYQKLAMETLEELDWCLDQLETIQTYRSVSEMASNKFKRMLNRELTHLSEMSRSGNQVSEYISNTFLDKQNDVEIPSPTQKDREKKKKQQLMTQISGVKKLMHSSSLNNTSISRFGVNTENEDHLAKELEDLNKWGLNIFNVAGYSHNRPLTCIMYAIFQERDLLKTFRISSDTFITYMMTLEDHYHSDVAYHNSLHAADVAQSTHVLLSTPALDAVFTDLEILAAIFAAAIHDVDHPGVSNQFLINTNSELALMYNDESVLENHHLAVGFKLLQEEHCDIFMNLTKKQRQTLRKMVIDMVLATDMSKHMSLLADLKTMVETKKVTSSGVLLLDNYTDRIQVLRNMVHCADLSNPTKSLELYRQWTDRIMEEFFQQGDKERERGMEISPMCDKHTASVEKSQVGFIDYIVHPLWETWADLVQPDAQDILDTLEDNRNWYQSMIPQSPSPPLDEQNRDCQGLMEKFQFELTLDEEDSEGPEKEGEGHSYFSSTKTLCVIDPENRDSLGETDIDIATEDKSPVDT
# In short: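 Live HEK293 cells with a modified cyclic nucleotide-gated (CNG) channel report intracellular cAMP via membrane-potential dye fluorescence (ex 535/em 590 nm). Endogenous PDE-IV was targeted. Compounds were tested at up to 22.9 uM final; RO 20-1724 100 uM served as control.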
# [11] = AP1 Signaling Pathway (AID 357; active means well fitted curve in either direction with a large enough effect, not every such curve was filed as active;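 further: ME-180 reporter cells stimulated with EGF at its EC50 level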); settings: ME-180 AP-1-bla reporter, EGF-induced, beta-lactamase ratio, 5 h; series mostly up to 17.2 µM
# In short: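 AP-1-bla ME-180 cells, Opti-MEM + 0.5% dialyzed FBS, plated overnight 37 °C. Cpd titration + EC50 EGF, 5 h 37 °C. CCF4 2.5 h RT; ex 405, em 460/530 ratio → %activity, AC50.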
# [12] = Stat Signaling Pathway (AID 446; active means well fitted curve in either direction with a large enough effect, not every such curve was filed as active;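 further: ME-180 cervical cancer cells given 40 pM IL-6 alongside compound; SIE-controlled beta-lactamase reporter measured as 460/530 nm FRET emission ratio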); settings: ME-180 (cervical carcinoma) SIE beta-lactamase reporter, IL-6 stimulated, 5 h; series mostly up to 17.2 µM
# In short: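 IL-6/STAT signaling read in ME-180 cells via an SIE beta-lactamase reporter. Stimulus was 40 pM IL-6 (its AC50) for 5 hrs, so both activation and inhibition register.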
# [13] = molecular target: Glucocorticoid receptor (Homo sapiens) (UniProt P04150); experiment: GR-GFP Redistribution (AID 450;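 active means compounds whose dose series gives a full or clear partial fitted curve of increased nuclear translocation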; further: potency means the concentration at half of the fitted maximal effect); settings: U2OS GR-GFP nuclear translocation, laser cytometry, 2 h
# Sequence of Glucocorticoid receptor (Homo sapiens) (P04150 whole entry, looked up, the tested form may be a part): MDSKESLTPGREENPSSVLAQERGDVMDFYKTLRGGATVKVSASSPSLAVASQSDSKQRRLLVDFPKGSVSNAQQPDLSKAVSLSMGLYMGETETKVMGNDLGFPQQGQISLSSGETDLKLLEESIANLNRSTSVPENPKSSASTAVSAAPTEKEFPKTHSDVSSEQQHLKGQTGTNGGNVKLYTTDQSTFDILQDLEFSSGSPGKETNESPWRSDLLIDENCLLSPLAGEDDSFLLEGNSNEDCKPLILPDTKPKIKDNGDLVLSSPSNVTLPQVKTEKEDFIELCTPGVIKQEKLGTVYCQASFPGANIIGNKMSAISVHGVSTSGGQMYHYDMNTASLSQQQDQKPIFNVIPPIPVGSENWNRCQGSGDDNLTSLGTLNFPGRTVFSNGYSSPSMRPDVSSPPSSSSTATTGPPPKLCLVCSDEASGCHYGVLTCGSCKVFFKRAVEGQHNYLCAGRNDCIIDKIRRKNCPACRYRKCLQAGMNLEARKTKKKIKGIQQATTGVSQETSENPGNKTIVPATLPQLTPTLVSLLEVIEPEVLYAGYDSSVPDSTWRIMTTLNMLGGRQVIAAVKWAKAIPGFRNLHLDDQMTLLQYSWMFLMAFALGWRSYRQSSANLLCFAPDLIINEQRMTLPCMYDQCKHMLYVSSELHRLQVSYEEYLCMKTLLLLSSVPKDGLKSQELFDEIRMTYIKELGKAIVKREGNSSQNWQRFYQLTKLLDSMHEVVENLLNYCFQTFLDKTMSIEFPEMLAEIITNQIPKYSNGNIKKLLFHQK
# [14] = molecular target: Glucocorticoid receptor (Homo sapiens) (UniProt P04150); experiment: GR-EFC Redistribution (AID 451; calls by dose curve; further: potency means the concentration at half of the fitted maximal effect); settings: CHO-K1 GR-EFC translocation, beta-gal luminescence, 2 h
# In short: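 CHO-K1 cells stably expressing nuclear-localized β-gal enzyme acceptor and GR fused C-terminally to the enzyme donor fragment; ligand-driven nuclear translocation restores β-gal by complementation. Compounds titrated up to 46 uM final, 2 h at 37 °C; luminescence read.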
# [15] = molecular target: Mitogen-activated protein kinase 10 (Mus musculus) (UniProt Q61831); experiment: JNK3 AlphaScreen Assay (AID 530; active means well fitted curve in either direction with a large enough effect, not every such curve was filed as active;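 further: kinase came from lysate of stimulated human HepG2 cells; signal reports phosphorylation of biotinylated GST-cJun 1-79 at Ser73 with 10 µM ATP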); settings: JNK3 lysate, c-Jun phosphorylation; series mostly up to 57.1 µM
# In short: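 Inhibitors reduce antibody binding to phosphorylated biotin-cJun, lowering AlphaScreen luminescence. Lysates from HepG2 cells pre-activated by IL-1beta plus TNF-alpha supplied JNK3; compounds were titrated.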
# [16] = Cell Viability - Hek293 (AID 427;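 active means compounds whose dose-response curve shows a full or clear partial loss of cell viability, called from curve shape rather than a numeric limit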;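 further: potency means the concentration at half of the fitted maximal effect; cells exposed to compound for 40 hours at 37 °C before reading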); settings: qHTS
# In short: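 AC50 values derive from Hill-modelled concentration-response of ATP-based luminescence, normalized between DMSO-only and 100 uM tamoxifen controls. Cells were exposed in complete culture medium for 40 hr at 37 °C before detection.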
# [17] = Cell Viability - SK-N-SH (AID 435; calls by dose curve;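 further: potency means the concentration at half of the fitted maximal effect; compound exposure lasted 40 h at 37 °C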); settings: SK-N-SH neuroblastoma cell viability qHTS
# In short: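 SK-N-SH human neuroblastoma cells (1500/well) were exposed to compounds in complete medium for 40 h at 37 °C, and intracellular ATP was then measured by CellTiter-Glo luminescence. AC50 was taken from Hill fits, normalized to DMSO and 100 uM tamoxifen.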
# [18] = Cell Viability - N2a (AID 540); settings: N2a mouse neuroblastoma cell viability; series mostly up to 92.2 µM; further: nearly all actives have a fitted effect of over 45% in size
# In short: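 Mouse neuroblastoma N2a cells, 1500/well, exposed to compounds 40 h at 37 °C in complete medium. Viability measured as cellular ATP by CellTiter-Glo luminescence; AC50 from Hill fits of concentration-response.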
# [19] = Cell Viability - H-4-II-E (AID 543); settings: H-4-II-E rat hepatoma viability; series mostly up to 92.2 µM; further: nearly all actives have a fitted effect of over 35% in size
# In short: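 Rat hepatoma H-4-II-E cells, 1500 per well, treated 40 h at 37 °C in complete medium. Cellular ATP read by CellTiter-Glo luminescence; AC50 from Hill fits of concentration-response.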
# [20] = Cell Viability - Mesenchymal (AID 546); settings: mesenchymal cells viability, qHTS; series mostly up to 91.7 µM;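 further: cells exposed to compound for 40 hours before reading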
# In short: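 Normal human renal glomerulus-derived kidney mesenchymal cells, 1000 per well in complete medium, were treated with compounds for 40 hr at 37 °C. Viability was read as intracellular ATP by CellTiter-Glo luminescence; AC50 values came from Hill-equation fits of qHTS concentration-response data.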
structure (smiles),measurement,setting,value
Clc1ccc(C(c2ccc(Cl)cc2)C(Cl)(Cl)Cl)cc1,Potency,[1],> 92 µM
same,Potency,[2],> 92 µM
same,Potency,[3],> 92 µM
same,"activity change, negative = cytotoxicity",[4],-24.2%
same,Potency,[5],50.1 µM (active)
same,Potency,[6],inactive
same,outcome,[7],inactive
O=c1oc2ccccc2c(O)c1Cc1c(O)c2ccccc2oc1=O,Potency,[8],12.6 µM (active)
same,"activity change, negative = inhibition",[9],-5.31%
same,outcome,[10],inactive
CNC(C)(C)Cc1ccccc1,outcome,[11],inactive
same,Potency,[8],inactive
same,"activity change, negative = inhibition",[9],-3.4%
same,outcome,[12],inactive
same,Potency,[13],> 20.6 µM
same,Potency,[14],> 20.6 µM
same,outcome,[15],inactive
same,outcome,[10],inactive
Clc1cccc(SC2CCNCC2)n1,outcome,[15],inactive
CC(C)NC(C)C,Potency,[1],> 92 µM
same,Potency,[16],> 92 µM
same,Potency,[2],> 92 µM
same,Potency,[3],> 92 µM
same,Potency,[17],> 92 µM
same,outcome,[15],inactive
same,outcome,[18],inactive
same,"activity change, negative = cytotoxicity",[4],-15.2%
same,Potency,[5],inactive
same,Potency,[19],inactive
same,Potency,[6],inactive
same,outcome,[20],inactive
same,outcome,[7],inactive
CCCC(C)(COC(N)=O)COC(N)=O,Potency,[1],> 92 µM
same,Potency,[16],> 92 µM
same,Potency,[2],> 92 µM
same,Potency,[3],> 92 µM
same,Potency,[17],> 92 µM
same,outcome,[18],inactive
same,"activity change, negative = cytotoxicity",[4],-19.1%
same,Potency,[5],inactive
same,Potency,[19],inactive
same,Potency,[6],inactive
same,outcome,[20],inactive
same,outcome,[7],inactive
CCC1(CC)C(=O)C=CNC1=O,outcome,[11],inactive
same,Potency,[8],inactive
same,"activity change, negative = inhibition",[9],-4.7%
same,outcome,[12],inactive
same,Potency,[13],> 20.6 µM
same,Potency,[14],> 20.6 µM
same,outcome,[15],inactive
same,outcome,[10],inactive
CCC(C)(C)c1ccc(O)cc1,Potency,[1],> 92 µM
same,Potency,[16],> 92 µM
same,Potency,[2],> 92 µM
same,Potency,[3],> 92 µM
same,Potency,[17],> 92 µM
same,outcome,[15],inactive
same,outcome,[18],inactive
same,"activity change, negative = cytotoxicity",[4],-23.4%
same,Potency,[5],inactive
same,Potency,[19],inactive
same,Potency,[6],inactive
same,outcome,[20],inactive
same,outcome,[7],inactive
Oc1ccc(Cl)cc1,Potency,[1],> 92 µM
same,Potency,[16],> 92 µM
same,Potency,[2],> 92 µM
same,Potency,[3],> 92 µM
same,Potency,[17],> 92 µM
same,outcome,[15],inactive
same,outcome,[18],inactive
same,"activity change, negative = cytotoxicity",[4],5.07%
same,Potency,[5],inactive
same,Potency,[19],inactive
same,Potency,[6],inactive
same,outcome,[20],inactive
same,outcome,[7],inactive
